Laboratory results published in PubChem BioAssay AID504832 (National Center for Advancing Translational Sciences (NCATS), 2011).
The whole screen tested about 310,000 compounds, of which about 18,000 (5.8%) were called active. Not shown: some 22% with an inconclusive outcome. The sample holds actives, similar compounds and a random draw of the others, so the mix is not that of the screen. A number with no mark means an inactive call. Calls come from the whole dose curve; as a rule, active = well fitted inhibition curve with a large enough effect; inconclusive = small, poorly fitted or top-dose-only effect, or another doubt; inactive = no such curve, though single readings can be large or run the other way.

Test: Primary qHTS for delayed death inhibitors of the malarial parasite plastid, 48 hour incubation
Conditions: P. falciparum luciferase growth in erythrocytes; series mostly up to 28.7 µM; activity change, negative = inhibition: at the top concentration
How it was run: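 Here the parasites carry a stable luciferase gene and grow inside erythrocytes in Albumax-based RPMI medium with compound for one erythrocytic cycle. Activity is scored as loss of luminescent signal.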
% is set by controls: 0 for no effect and ±100 for the full control effect; potency is the fitted concentration of half-maximal effect.

Structure (SMILES)	Potency	activity change, negative = inhibition [%]
O=C(NCCc1ccc(F)cc1)c1n[nH]c2ccccc12		62.1
CC(C)c1ccc2c(c1)c(SC(C)(C)C)c(CC(C)(C)C(=O)O)n2Cc1ccc(Cl)cc1	8.28 µM (active)	
Cc1ccc(/C([O-])=C(/C(=S)NCc2ccco2)[n+]2ccccc2)cc1[N+](=O)[O-]	10.4 µM (active)	
Cc1ccc(-c2cn(S(=O)(=O)c3cccc([N+](=O)[O-])c3)nc2N)cc1	3.29 µM (active)	
Nc1nc(NCC(=O)O)nc(N2CCCCCC2)c1[N+](=O)[O-]		41.1
CC1CCN(c2nc3c(c(=O)[nH]c(=O)n3C)n2CCCc2ccccc2)CC1	11.7 µM (active)	
N#Cc1c(-c2ccccc2)c(-c2ccccc2)n[nH]c1=O		-11.1
CN(C)c1nccc(NCc2ccccc2)c1C#N		12.3
COc1cccc(CNC(=O)CCC2CCCN(C(=O)c3cc(C)[nH]n3)C2)c1 (stereo not drawn)		0
COc1ccc(-c2csc(NC(=O)CCCc3cccs3)n2)cc1		5.99
COc1cc(C2C3=C(CCCC3=O)OC3=C2C(=O)CCC3)ccc1OCC(=O)Nc1ccccc1		-26.2
COc1cccc(CN(C)CC(=O)Nc2sc3c(c2C#N)CCC3)c1		-7.19
COc1ccc(C(=O)C2CCCN(Cc3cccn3-c3ccccn3)C2)c(C)c1 (stereo not drawn)	6.57 µM (active)	
Cc1c(NC(=O)C(C)Oc2cccc(Cl)c2)c(=O)n(-c2ccccc2)n1C (stereo not drawn)		32.1
N=c1oc2ccccc2cc1C(=O)NCc1ccccc1		23.7
Cc1ccc(OCCC(=O)OCC(=O)N2c3ccccc3NC(=O)C2(C)C)cc1		-0.565
COc1ccc(S(=O)(=O)N2CCN(C(=O)N(C)C)C2C)cc1 (stereo not drawn)		3.85
O=C(COC(=O)c1cc(=O)[nH]c2ccccc12)NCc1cccc(Cl)c1		-24.3
O=C1CCCC2=C1C(c1cccs1)CC(=O)N2c1ccc(F)cc1 (stereo not drawn)		-13.5
COc1ccc(NC(=O)CCCC(=O)c2ccccc2)cc1		11.9

Structure (SMILES)	Potency	activity change, negative = inhibition [%]
CCC(Oc1ccccc1C)C(=O)Nc1ccc(S(=O)(=O)Nc2cc(C)on2)cc1 (stereo not drawn)		2.5
COc1ccc(CNC(=O)Cc2ccc(-c3ccccc3)cc2)cc1OC		-7.62
CCOc1ccc(-c2cc(C)[n+](CCN(CC)CC)c(-c3ccc(OCC)cc3)c2)cc1	0.329 µM (active)	
CC(C)NC(=O)COCc1cc(-c2ccc3c(c2)OCO3)on1		41.4
Cc1cccc(-n2c(SCC(=O)Nc3cccc(S(=O)(=O)NC4=NCCCCC4)c3)nc3ccccc3c2=O)c1C	13.1 µM (active)	
CC(C)(C)c1csc(NC2=NS(=O)(=O)c3ccccc32)n1		129
Cn1c(SCC(=O)Nc2cccc(O)c2)nnc1-c1ccc(S(=O)(=O)N2CCOCC2)cc1		7.1
O=C(Nc1ccccc1)c1ccco1		60.9
CCOc1ccc(N(C(=O)c2snc(C(N)=O)c2N)C(C(=O)NCC2CCCO2)c2c[nH]c3ccccc23)cc1 (stereo not drawn)	5.22 µM (active)	
CCOc1ccc(NC(=O)c2ccc(NC(=O)C3CCCO3)cc2)cc1 (stereo not drawn)		11.7
CCOC(=O)c1c(NC(=S)NC)sc2c1CCCC2	9.28 µM (active)	
CC(=O)c1c(C)n(-c2ccc(C)cc2)c2ccc(O)cc12		15.2
COc1ccc(NC(=O)CN2C(=O)COc3ccc(S(=O)(=O)N4CCOCC4)cc32)c(OC)c1		0
C/C(=N\NC(=O)Cc1ccc(F)cc1)c1ccc(F)cc1		7.34
CCN1/C(=C\c2ccc3ccccc3[n+]2CC)Sc2cc(C)ccc21	1.17 µM (active)	
COc1ccccc1OCCNC(=O)CCNC(=O)c1ccccc1Cl		2.48
O=C(CNC(=O)OCc1ccccc1)NC1CCCCNC1=O (stereo not drawn)		0.406
CC1(c2nnc(Cc3ccccc3)o2)CC(c2ccccc2F)=NO1 (stereo not drawn)		5.51
O=C(N/C(=C\c1ccc(O)cc1)C(=O)N1CCCCC1)c1ccccc1		31.2
CC1CCN(S(=O)(=O)c2ccc3c(ccn3CC(=O)O)c2)CC1		24.8

Structure (SMILES)	Potency	activity change, negative = inhibition [%]
O=C(NNS(=O)(=O)c1ccc(F)cc1)c1ccc([N+](=O)[O-])cc1Cl		1.58
CC1CC(C)(C)NC(=S)N1CCC(=O)N1CCN(Cc2ccccc2)CC1 (stereo not drawn)		9.12
CCc1cccc(C)c1NC(=O)COC(=O)CC1CCCC1		22.5
CC1CCCCC1NC(=O)NC(=O)COC(=O)C1=NN(c2ccccc2)C(=O)CC1 (stereo not drawn)		3.43
CCCNC(=O)c1onc(CSc2ccc(F)cc2)c1C(=O)NC(C)C	9.28 µM (active)	
O=C(CSc1nc2[nH]ncc2c(=O)[nH]1)Nc1ccc(F)cc1		-26.2
CC(C)c1ccccc1OCC(O)CN(CC(O)COc1cccc2ccccc12)C(C)C (stereo not drawn)	1.65 µM (active)	
CC1CC(C)CN(C(=O)C2CC(=O)N(c3ccc(F)cc3)C2)C1 (stereo not drawn)		16.7
COc1ccc(CCNC(=O)CN(c2ccccc2)S(C)(=O)=O)cc1OC		-2.55
CCOc1ccc2[nH]c(=O)c(C(c3nnnn3CCOC)N3CCOCC3)cc2c1 (stereo not drawn)		-3.1
COc1cc(/C=N/NC(=O)c2ccccc2)ccc1OS(=O)(=O)c1ccccc1	10.4 µM (active)	
COc1ccc(CNc2ncnc3ccccc23)cc1		-8.38
COc1ccc(CCNC(=O)C(=O)NCC2OCCN2S(=O)(=O)c2ccc(OC)c(C)c2)cc1 (stereo not drawn)		-8.72
O=C(CCCCCn1c(=S)[nH]c2ccsc2c1=O)NC1CCCCC1		-9.79
CCCNC(=S)N1CCC(NC(=O)c2ccc(OC)cc2)CC1		33.9
NC(=O)c1oc2ccccc2c1NC(=O)CS(=O)(=O)c1ccccc1		37.2
COC(=O)c1ccc(CSc2nnc(N)s2)o1		39
CN(C)CCn1c2c(c(SCC(=O)NCc3ccccc3)nc1=O)CCC2		2.52
